Results as given in PubChem BioAssay AID1159580 (chemical genetic matrix, 2015).
About 2,000 (36%) of roughly 5,500 compounds were called active. Another 18% or so got no clear call; they are omitted. Cut-off read from the data, not from the text of the source: active = normalized growth mostly below about 0.91 (no sharp cut-off); inconclusive = no clear call, values can overlap the other calls; inactive = mostly above about 0.92. This is one part of the list.

Assay: chemical genetic growth profiling, strain panel (AID 1159580);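 note: tested at 20 µM; growth read once vehicle control cultures reached saturation at 30 °C; 1 = growth at the plate median or of vehicle wells; lower values mean less growth of the strain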
Settings: S. cerevisiae deletion strains, growth OD
[1] = locus YAR019C, strain CDC15, active compounds read low
[2] = locus YBL105C, strain PKC1, active compounds read low
[3] = locus YBR135W, strain CKS1, active compounds read low
[4] = locus YBR136W, strain MEC1, active compounds read low
[5] = locus YBR160W, strain CDC28, active compounds read low
[6] = locus YDL017W, strain CDC7, active compounds read low
[7] = locus YDL028C, strain MPS1, active compounds read low
[8] = locus YDL101C, strain DUN1, active compounds read low
[9] = locus YDL108W, strain KIN28, active compounds read low
[10] = locus YDL132W, strain cdc53, active compounds read low
[11] = locus YDL214C, strain PRR2, active compounds read low
[12] = locus YDR052C, strain DBF4, active compounds read low
[13] = locus YDR054C, strain cdc34, active compounds read low
[14] = locus YDR226W, strain ADK1, active compounds read low
[15] = locus YDR477W, strain SNF1, active compounds read low
[16] = locus YER123W, strain YCK3, active compounds read low
[17] = locus YER133W, strain GLC7, active compounds read low
[18] = locus YFL009W, strain cdc4, active compounds read low
[19] = locus YFL029C, strain CAK1, active compounds read low
[20] = locus YFR003C, strain YPI1, active compounds read low
[21] = locus YFR019W, strain FAB1, active compounds read low
[22] = locus YFR028C, strain CDC14, active compounds read low
[23] = locus YGR040W, strain KSS1, active compounds read low
[24] = locus YGR052W, strain FMP48, active compounds read low
[25] = locus YGR092W, strain DBF2, active compounds read low
[26] = locus YHR030C, strain SLT2, active compounds read low
[27] = locus YHR079C, strain IRE1, active compounds read low
[28] = locus YHR082C, strain KSP1, active compounds read low
[29] = locus YHR205W, strain SCH9, active compounds read low
[30] = locus YIL147C, strain SLN1, active compounds read low
[31] = locus YJL095W, strain BCK1, active compounds read low
[32] = locus YJL128C, strain PBS2, active compounds read low
[33] = locus YJL157C, strain FAR1, active compounds read low
[34] = locus YJR016C, strain ILV3, active compounds read low
[35] = locus YJR066W, strain TOR1 (second series), active compounds read low
[36] = locus YJR066W, strain TOR1, active compounds read low
[37] = locus YKL048C, strain ELM1, active compounds read low
[38] = locus YKL067W, strain YNK1, active compounds read low
[39] = locus YKL101W, strain HSL1, active compounds read low
[40] = locus YKL193C, strain SDS22, active compounds read low
[41] = locus YKL203C, strain TOR2, active compounds read low
[42] = locus YLR113W, strain HOG1, active compounds read low
[43] = locus YLR133W, strain CKI1, active compounds read low
[44] = locus YLR403W, strain SFP1, active compounds read low
[45] = locus YML070W, strain DAK1, active compounds read low
[46] = locus YMR001C, strain CDC5, active compounds read low
[47] = locus YMR205C, strain PFK2 (second series), active compounds read low
[48] = locus YMR277W, strain FCP1, active compounds read low
[49] = locus YNL006W, strain LST8, active compounds read low
[50] = locus YNL020C, strain ARK1, active compounds read low
[51] = locus YNL161W, strain CBK1, active compounds read low
[52] = locus YNL183C, strain NPR1, active compounds read low
[53] = locus YNL207W, strain RIO2, active compounds read low
[54] = locus YNL222W, strain SSU72, active compounds read low
[55] = locus YNL307C, strain MCK1 (second series), active compounds read low
[56] = locus YOL078W, strain AVO1, active compounds read low
[57] = locus YOL136C, strain PFK27, active compounds read low
[58] = locus YOR061W, strain CKA2, active compounds read low
[59] = locus YOR119C, strain RIO1, active compounds read low
[60] = locus YOR231W, strain MKK1, active compounds read low
[61] = locus YOR329C, strain SCD5, active compounds read low
[62] = locus YPL031C, strain PHO85, active compounds read low
[63] = locus YPL153C, strain RAD53, active compounds read low
[64] = locus YPL204W, strain HRR25, active compounds read low
[65] = locus YPL209C, strain IPL1, active compounds read low
[66] = locus YPL256C, strain CLN2, active compounds read low
[67] = locus YPR025C, strain CCL1, active compounds read low
[68] = locus YPR106W, strain ISR1, active compounds read low
[69] = locus YPR111W, strain DBF20, active compounds read low
[70] = strain NNK1, active compounds read low
[71] = strain TSCII, active compounds read low

Measured: normalized growth

O=C(Nc1ccc(OC(F)(F)F)cc1)OC1CN(C(c2ccccc2)c2ccccc2)C1
inactive: [1] 1 | [2] 0.995 | [3] 0.996 | [4] 0.999 | [5] 0.999 | [6] 0.999 | [7] 1 | [8] 0.984 | [9] 0.991 | [10] 1 | [11] 0.993 | [12] 0.99 | [13] 0.988 | [14] 0.995 | [15] 0.988 | [16] 0.96 | [17] 0.992 | [18] 0.988 | [19] 0.992 | [20] 0.998 | [21] 0.983 | [22] 1.01 | [23] 0.987 | [24] 1.1 | [25] 0.961 | [26] 0.9 | [27] 1.02 | [28] 1.06 | [29] 0.981 | [30] 1 | [31] 0.96 | [32] 0.993 | [33] 0.986 | [34] 1.01 | [35] 0.981 | [36] 0.98 | [37] 0.961 | [38] 0.969 | [39] 0.982 | [40] 1.01 | [41] 1.02 | [42] 0.943 | [43] 0.972 | [44] 0.973 | [45] 0.966 | [46] 1 | [47] 0.967 | [48] 1.01 | [49] 0.994 | [50] 0.969 | [51] 1 | [52] 0.969 | [53] 0.985 | [54] 1 | [55] 1 | [56] 1 | [57] 0.986 | [58] 0.987 | [59] 1.06 | [60] 1.01 | [61] 0.999 | [62] 0.99 | [63] 0.961 | [64] 0.96 | [65] 0.984 | [66] 1 | [67] 1 | [68] 0.991 | [69] 0.977 | [70] 0.981 | [71] 1.01

O=C(Nc1ccc(OC(F)(F)F)cc1)N1CCN(c2nc(-c3ccccc3)ns2)CC1
inactive: [1] 1 | [2] 1 | [3] 0.992 | [4] 0.992 | [5] 0.991 | [6] 0.992 | [7] 1.01 | [8] 0.97 | [9] 0.998 | [10] 1 | [11] 0.802 | [12] 0.992 | [13] 1 | [14] 0.995 | [15] 0.957 | [16] 0.861 | [17] 0.97 | [18] 0.991 | [19] 0.989 | [20] 0.98 | [21] 0.924 | [22] 0.997 | [23] 0.933 | [24] 0.906 | [25] 0.898 | [26] 0.893 | [27] 0.864 | [28] 0.905 | [30] 0.994 | [31] 0.91 | [32] 0.843 | [33] 0.888 | [34] 1 | [35] 0.858 | [36] 1.01 | [37] 0.867 | [38] 0.844 | [39] 0.79 | [40] 0.987 | [41] 1.01 | [43] 0.826 | [44] 0.905 | [45] 0.856 | [46] 0.992 | [47] 0.793 | [48] 0.989 | [49] 0.994 | [50] 0.818 | [51] 0.983 | [52] 0.815 | [53] 0.982 | [54] 0.994 | [55] 0.805 | [56] 0.997 | [57] 0.772 | [58] 0.856 | [59] 1 | [60] 0.843 | [61] 0.984 | [62] 0.952 | [63] 0.909 | [64] 0.941 | [65] 0.994 | [67] 1 | [68] 0.929 | [69] 0.925 | [70] 0.909 | [71] 0.979
active: [29] 0.51 | [42] 0.733 | [66] 0.832
